Measured values reported in PubChem BioAssay (NCI).
About 83,000 compounds went through this panel and 20% of them were active in at least one assay; those are over-represented in the sample as a whole.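 Testing used 96-well plates and a 48-hour single-concentration exposure. Example: -40 means 40% of the starting cells died.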 A number with no mark means an inactive call. Activity calls are given as the source filed them. How the source made its calls: active means growth percent below 10; inactive means the rest.

Test system: MDA-MB-468 breast
Test: NCI-60 one-dose screen, 48 h (100 = growth as untreated, 0 = no growth, -100 = all killed)
Settings: 10 µM unless noted

Compound: O=C(Cn1cc(CO)nn1)Nc1nc2ccccc2s1
- growth: 101%

Compound: CCCCCc1ccc(S(=O)(=O)Nc2cccc(-c3csc(NC(=O)CN4CCN(C)CC4)n3)c2)cc1
- growth: 89.5%

Compound: CN1CC=C(c2cc(NC(=O)Nc3ccc(Oc4ccnc(NC(=O)C5CC5)c4)c(F)c3)cc(C(F)(F)F)c2)CC1
- growth: -30.3% (active)

Compound: c1ccc(-c2oc(-c3ccccc3)c(CN3CCCCC3)c2CN2CCCCC2)cc1
- growth: -35.9% (active)

Compound: O=C(/C=C/c1cccc(Cl)c1)OCc1ccc2cc1OCC#C/C=C\C#CCO2
- growth: 79.2%

Compound: C=C1C(=O)O[C@H]2[C@H]1CC/C(COC(=O)NCCc1ccc(Br)cc1)=C\CC[C@@]1(C)O[C@@H]21
- growth: 4.63% (active)

Compound: CCOC(=O)c1c(/C=C/C(=O)O)nc2ccccc2c1/C=C/c1ccccc1
- growth: 7.2% (active)

Compound: Cc1ccc(C)c(/C=C2\CN(C(=O)OC(C)(C)C)C/C(=C\c3cc(C)ccc3C)C2=O)c1
- growth: 57.3%

Compound: N#Cc1c(N)nc(Cl)c(C#N)c1C(=O)c1ccccc1
- growth: -6.56% (active)

Compound: O=C(NCCN1CCCC1)n1cc(-c2ccncc2)c(-c2cc(O)cc(Cl)c2)n1
- growth: 75.8%

Compound: COc1ncc(-c2ccc3nccc(C#CCCCCC(=O)O)c3c2)cc1NS(=O)(=O)c1ccc(F)cc1F
- growth: -29.4% (active)

Compound: O=C(Nc1ccc(OS(=O)(=O)c2ccc(F)cc2)cc1)C12CC3CC(CC(C3)C1)C2
- growth: 39.4%

Compound: COc1ccc(/C=N\Nc2nc(SCCC(C)C)nc(-c3ccc(OC)cc3)c2C#N)cc1
- growth: 35.9%
